Hits are enriched below; roughly 3.6% of the tested compounds scored in any of these assays.
mHTT-CaM PPI inh – inhibitors of human mutant huntingtin-calmodulin interaction; inhibition, % at 15 µM; AID 1671202; AlphaScreen His-mHTT/GST-CaM binding, luminescence; 190,000 tested, 3.6% active;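 note: 0% = both proteins with DMSO and 100% = one protein alone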
Pf apPOL block – Pf-apPOL DNA polymerase inhibition; Recombinant Pf-apPOL, molecular beacon fluorescence, 1.5 h; inhibition, % at 10 µM; 210,000 tested, 0.25% active; AID 1794808
Starred values were filed as active, the others as inactive; / = not tested or not shown; + = active, no number; ! = a repeat was not active. Cut-off read from the data, not from the text of the source: active = inhibition above about 50%; inactive = the rest.

SMILES	mHTT-CaM PPI inh	Pf apPOL block
COC(=O)Oc1c(Br)cc2oc(=O)sc2c1[N+](=O)[O-]	86*	0
CCCN1CCN(C(=O)c2cc3c(n2C)CCN(Cc2ccccc2)C3)CC1	20	-2
CCOC1=NN(c2ccc([N+](=O)[O-])cc2)C(=O)/C1=C\c1ccccc1C(F)(F)F	62*	-3
Cc1sc2cc(C(=O)N3CCCCC3)[nH]c2c1CN1CCOCC1	31	4
Cc1ccsc1/C=C(\C#N)c1nc(-c2ccc3c(c2)OCO3)cs1	4	-8
Cc1ccccc1NC(=O)C1CCCN(c2ncc(-c3cccc(F)c3)cn2)C1 (stereo unspecified)	-2	2
O=C1OC(c2ccc(Br)cc2)=N/C1=C/N1CCC(C(=O)O)CC1	6	0
O=[N+]([O-])c1ccc(NN=Cc2ccccc2)c([N+](=O)[O-])c1	/	-5
O=C(Nc1ccccc1-c1nc2ccccc2s1)c1ccc([N+](=O)[O-])o1	-1	-2
Cc1ccc(NC(=O)C2Oc3ccccc3NC2=O)c(C)c1 (stereo unspecified)	-8	-1
O=C(O)C1CC=CCC1c1ccc(Cl)cc1Cl (stereo unspecified)	/	-1
COc1ccc(NC(=O)CN2C(=O)C(c3ccccc3)=NC23CCC(C)CC3)cc1OC (stereo unspecified)	8	-8
Cc1noc(C)c1CC(=O)NCCn1ncc2c(=O)n(Cc3ccc(F)cc3)cnc21	-9	-7
CC(NC(=O)c1c(O)c2sccc2[nH]c1=O)c1ccncc1 (stereo unspecified)	-6	-3
CCC(C)C(=O)Nc1cc(C)cc(C)c1 (stereo unspecified)	-1	-5
O=C(COc1ccc(SC(F)(F)F)cc1)NNC(=S)Nc1ccc(F)cc1	/	-256
O=C(Nc1nc(-c2ccccn2)cs1)c1ccccc1[N+](=O)[O-]	100*	-131
COc1ccc(CCC(=O)NCCC2CCN(C(=O)c3ccc(C)cc3)CC2)cc1	20	-1
CC(C)NC(=O)c1nnn(-c2cccc(C(F)(F)F)c2)c1N	3	-4
COC(=O)c1ccc(Cl)cc1NC(=O)N1CCN(C)c2ccccc21	48	-3
CCOC(=O)c1ccc(N=Cc2cc(I)cc(I)c2O)cc1	/	-26
COc1ccc(CNc2ccc([N+](=O)[O-])cc2C)c(OC)c1C	1	-6
O=C(NCCc1ccccc1)N1CCC2(CC1)Nc1ccccc1-n1cccc12	69*	-2
Cc1cc(/C=N/NC(N)=S)c(C)n1-c1sc2c(c1C#N)CCCC2	+	/
CC(C)(C)n1nc2c(c1NC(=O)c1ccc(Br)o1)CS(=O)(=O)C2	-2	0
SMILES	mHTT-CaM PPI inh	Pf apPOL block
CSc1nc(C(=O)O)cc(=O)[nH]1	/	-13
Cc1cc(N2CCN(C(=O)c3ccccc3)CC2)c(F)cc1[N+](=O)[O-]	10	-2
COc1ccc2c(c1)c(=O)c1ccccc1n2CC(=O)Nc1ccc(C(F)(F)F)cc1	17	0
COc1ccc(OC)c(Nc2ncc3c(n2)CCN(Cc2ccc4c(c2)OCCO4)C3)c1	9	4
FC(F)C(F)(F)C1=CC(c2ccccc2)=NCCN1	-2	-3
Cc1ccc(CN2C(=O)NC3(CCN(C(=O)Cc4ccc(Cl)cc4)CC3)C2=O)cc1	1	-15
CC(=O)c1cc(C#N)c(SC/C=C/c2ccccc2)nc1C	97*	-19
Cc1ccc(NC(=O)Nc2cccc(Cl)c2)cc1F	-19	9
CCc1c(O)nc2ccccn2c1=O	-8	73*
O=C1C(=Cc2c[nH]c3ccccc23)C(=O)c2ccccc21	57*!	0
O=C(c1cccc(F)c1)N1CCCC2(C1)Nc1ccccc1NC2=NC1CCCC1 (stereo unspecified)	18	-4
CS(=O)(=O)Nc1cccc(NC(=O)CCC2NC(=O)c3ccccc3NC2=O)c1 (stereo unspecified)	-7	-6
CC(=O)C1=C(C)NC(SCC(=O)c2cccc(Cl)c2)=C(C#N)C1c1sccc1C (stereo unspecified)	-48	100*
Cc1ccnc(Nc2nc(-c3ccc(Cl)cc3)cs2)c1	2	-3
CSc1ccc(C(Nc2ccccn2)c2ccc3ccc(C)nc3c2O)cc1 (stereo unspecified)	78*	-9
COc1cc([N+](=O)[O-])cc2c1NC(c1ccccc1Cl)C1CC=CC21 (stereo unspecified)	13	2
COc1ccc(Nc2nnc(-c3ccc(C)c(S(N)(=O)=O)c3)c3ccccc23)cc1C(N)=O	54*	-6
C=CCN1C(=O)/C(=C2/SC(N3CCCCC3)=NC2=O)c2cc(Br)ccc21	52*	-4
CCOc1ccccc1NC(=O)N1CCC2(CC1)NC(=O)c1ccccc1N2C	-7	-3
O=[N+]([O-])c1cccc(S(=O)(=O)Nc2ccc3c(c2)OCO3)c1	14	-2
COc1ccc(OCC(O)CNC(=O)c2cc(C(C)(C)C)nn2C)cc1 (stereo unspecified)	/	-4
Cc1ccc(CN2CCc3c(cc(C(=O)NCc4ccco4)n3C)C2)cc1	62*	1
COc1ccc(CCNS(=O)(=O)c2ccccc2F)cc1OC	-3	-6
O=C(O)c1ccc(-n2c(/C=C/c3ccc([N+](=O)[O-])cc3)nc3ccccc3c2=O)cc1	-6	-5
CC(C)C(=O)NC(c1ccc2c(c1)OCO2)c1cc(Cl)c2cccnc2c1O (stereo unspecified)	62*	-8
SMILES	mHTT-CaM PPI inh	Pf apPOL block
COc1ncc(C(=O)Nc2ccc(C)c(C)c2)c(C)n1	0	1
CC(=O)N1CCC(NC(C)C23CC4CC(CC(c5ccc(Cl)cc5)(C4)C2)C3)CC1 (stereo unspecified)	29	-3
Fc1ccccc1C1C=C(c2ccc(Cl)cc2)Nc2nnnn21 (stereo unspecified)	19	-10
CCN1CCn2c3c(c4cc(Cl)ccc42)CCCC31 (stereo unspecified)	21	-5
CSc1ccccc1NC(=O)NC1(C(F)(F)F)Oc2ccccc2O1	2	8
COc1cc(/C=C/c2nc3ccccc3c(=O)n2CCO)ccc1O	7	-10
O=[N+]([O-])c1cc(N2S(=O)(=O)c3ccccc3S2(=O)=O)ccc1F	-2	-3
CCOc1ccc(C(=O)Nc2cccc(NC(=O)CC)c2)cc1[N+](=O)[O-]	9	-6
Cc1cccc(C2=NN(c3ccc(Br)cc3)[C@@H](C(=O)N3CCOC3=O)[C@@H]2c2ccc(Cl)cc2)c1	80*	-4
O=C1OCCN1C(=O)[C@H]1[C@H](c2ccc([N+](=O)[O-])cc2)C(c2ccccc2)=NN1c1ccc(Br)cc1	50	-6
CCNc1nccc(N2CCC(CC(=O)N3CCN(c4cccc(Cl)c4)CC3)CC2)n1	51*	-6
CC(C)c1nnc(C2CCN(C(=O)c3cnc4ccccc4n3)CC2)o1	100*	-7
O=[N+]([O-])c1ccc(C=NC2=NN(c3ccccc3)CC2)cc1	59*	3
CC(=O)Nc1nc(N)n(-c2ccccc2)n1	-1	-1
CCOc1ccc(NC(=O)C(C)Sc2nnc(C(c3ccccc3)c3ccccc3)n2C)cc1 (stereo unspecified)	12	82*
CC(C)c1ccc(NC(=O)C2CCc3nc(N4CCOCC4)ncc3C2)cc1 (stereo unspecified)	8	-4
O=C(C[C@H]1C(=O)N(c2ccccc2)C[C@@H]1Cc1ccccc1)Nc1ccc(Br)cc1	2	2
Cc1ccc(-c2n[nH]c3c2CN(C(=O)c2cccn2C)CC3)cc1	55*	-12
COc1cccc(-n2c(N3CCC(C(=O)NCC4CC4)CC3)nc3ccsc3c2=O)c1	-6	-2
COc1ccc(NC(=O)N2CCc3nc4cc(-c5ccccc5)[nH]n4c(=O)c3C2)c(OC)c1	0	-5
